This passage reports inhibition results from PubChem BioAssay AID1986 (Sanford-Burnham Center for Chemical Genomics, 2009).

The campaign covered roughly 290,000 compounds. About 890 (0.31%) were called active. No stated cut-off is given here; in the data, active means inhibition mostly above about 52% (no sharp cut-off); inactive means mostly below about 76%. Only a selection was taken, and actives are over-represented in it overall.

This test is described as follows: cell-free HIV fusion peptide-binding blockers – biochemical, uHTS, fluorescence dequenching, primary screen (AID 1986). To be noted: 30 min, stronger effect = higher value.
Setting [1] is: measured here: repeat confirmation average inhibition, at 18.6 µM.

As for `C[n+]1cc(C(=O)N2CCCCC2)ccc1/C=C/c1c[nH]c2ccccc12`, the inhibition (at 20 µM) is 148% (inactive).
For the compound `Cc1cc(/C=C(/C#N)c2nc3ccccc3[nH]2)c(C)n1-c1cc(C(=O)O)cc(C(=O)O)c1`, the inhibition is 63.6% (inactive) (at 20 µM) and 40.2% under setting [1].
On to `COc1ccccc1OCC(=O)Nc1ccc(S(=O)(=O)Nc2onc(C)c2C)cc1`, for which the inhibition (at 20 µM) is -0.4% (inactive).
For the compound `O=c1c2c3c(sc2n(CCN2CCOCC2)c(=O)n1Cc1ccco1)CCCCC3`, the inhibition (at 20 µM) is -0.6% (inactive).
Same read-out and setting: under `O=C1/C(=C/c2cccnc2)Sc2ccccc21` stands 9.2% (inactive).
For the compound `CCN(CC)S(=O)(=O)c1ccc(C(=O)/C=C/c2ccc(-c3ccc([N+](=O)[O-])cc3)o2)cc1`, the inhibition (at 20 µM) was 73.1% (active) and the inhibition under setting [1] was 88.1%.
In the same order, the values of `O=C(Nc1cccc(S(=O)(=O)N2CCCCC2)c1)c1ccccc1NS(=O)(=O)c1ccc(F)cc1` are 58% (inactive) and 26%.
Turning to `CCOc1cc([N+](=O)[O-])cc2c1C(=O)Nc1ccccc1O2`, the inhibition (at 20 µM) is 104% (active) and the inhibition under setting [1] is 57.4%.
As for `CC1=C(C#N)c2nc(N)c(C#N)c(C)c2/C1=C\c1ccc(OCC(=O)O)c(Cl)c1`, for the setting “at 20 µM”, the inhibition is 28% (inactive).
For `O=C(c1cccnc1)N1CCN(Cc2ccc3c(c2)OCO3)CC1`, where the note is “at 20 µM”, the inhibition was 2.7% (inactive).
Still for that read-out and setting: under `Cc1cc2nc(/C(C#N)=C\c3ccc(-c4ccccc4C(=O)O)o3)[nH]c2cc1C` stands 135% (inactive); under `O=C(N/N=C/c1cc([N+](=O)[O-])cc([N+](=O)[O-])c1O)/C(=C\c1cccs1)NC(=O)c1ccccc1`, 65% (active); under `Cc1cc(C)n2nc(C(=O)N/N=C/c3ccco3)nc2n1`, -0.3% (inactive).
Regarding `COc1ccc(C2(C(=O)NCCCN(C)C)CCOCC2)cc1`, under “at 20 µM”, the inhibition is 2.4% (inactive).
The same measure, in the same setting: for `O=C(CCCn1c(=S)[nH]c2ccccc2c1=O)NCCSCc1ccccc1` the value was 1.5% (inactive); for `O=C1NC(=O)/C(=C/c2ccccc2OCc2ccccc2)S1`, 31.6% (inactive); for `O=C(O)CCc1cc(I)c(Oc2ccc(O)c(I)c2)c(I)c1`, 75.1% (active).
In the case of `COc1ccc(Nc2ccccc2C(=O)O)cc1`, the inhibition (at 20 µM) is 3.4% (inactive).
For `CC(Sc1ccccc1)C(=O)NCCc1ccccc1` (stereo unspecified), the inhibition (at 20 µM) was 0.1% (inactive).
Still for that read-out and setting: for `Brc1ccc(/C=C/C=N/Nc2nc3ccccc3s2)cc1` the value was -4.3% (inactive); for `CCOc1ccc(N(C)C(=O)CCc2nnc3ccc(N4CCC5(CC4)OCCO5)nn23)cc1`, 0.1% (inactive); for `COc1ccccc1N1C(C)=CC(=C(C#N)c2nc3ccccc3s2)C=C1C`, 26.5% (inactive).
Take `CCOc1ccc(C(=O)Nc2ncccc2Cl)cc1`: where the note is “at 20 µM”, the inhibition was 1.2% (inactive).
As to `C=CCn1cc(/C=C/c2cc[n+](C)cc2)c2ccccc21`, the inhibition (at 20 µM) is 185% (inactive).
Take `Cc1cc(NC(=S)N(Cc2ccc(Cl)cc2)Cc2ccc(C(=O)O)cc2)ccc1Cl`: the inhibition (at 20 µM) was 53.2% (inactive) and the inhibition under setting [1] is 34.6%.
In the same order, the values of `N#Cc1c(-c2ccco2)cc(-c2ccccc2)[nH]c1=O` are 50.8% (inactive) and 12.4%.
Regarding `COC(=O)CCCC1=CC2=CC(=O)C(C)(OC(=O)C3CCCC3)C(=O)C2=CO1` (stereo unspecified), the inhibition is, setting by setting: (at 20 µM) 52.5% (inactive); under setting [1], 24.7%.
As to `CCCCC1=CC2=CC(=O)C(C)(OC(=O)C3CCCC3)C(=O)C2=CO1` (stereo unspecified), under “at 20 µM”, the inhibition was 68.3% (active).
The same measure, in the same setting: for `Cc1c(Br)c(=O)oc2c(Br)c(O)c(O)cc12` the value was 30.9% (inactive).
Same read-out and setting: under `CCN(CC)C(=O)Cn1c(=O)n(C)c2ccccc21` stands -1.6% (inactive).
For `COC(=O)C[n+]1cccc2ccccc21`, the inhibition (at 20 µM) was 78.3% (active) and the inhibition under setting [1] amounted to 65.6%.
In the same order, the values of `COc1ccc(Nc2nc3ccccc3nc2NS(=O)(=O)c2cccs2)c(OC)c1` are 51.5% (active) and 64.5%.
On to `COc1cc(OC)c(OC)cc1CN1CCN(C(=O)CC(C)C)CC1`, for which, for the setting “at 20 µM”, the inhibition is -0.6% (inactive).
Same read-out and setting: under `CCCCN(C)CCNC(=O)c1ccc(Cn2c(=S)[nH]c3ccc(Br)cc3c2=O)cc1` stands -3.1% (inactive); under `O=C(O)c1ccc(/C=C2\CCCc3c2nc2ccccc2c3C(=O)O)cc1`, 4.2% (inactive); under `NC(=O)c1c(NC(=O)c2ccccc2F)sc2c1CCCC2`, -0.3% (inactive).
Same read-out and setting: for `Cc1ccc(N2CC(C(=O)Nc3nnc(SCC(=O)NCC4CCCO4)s3)CC2=O)cc1` (stereo unspecified) the value was 0.9% (inactive); for `Oc1c(/C=N/c2ccccn2)sc2ccccc12`, 6.4% (inactive).
As for `COc1ccccc1N1C(=O)C2C(C(=O)c3ccccc3)=NN(c3ccccc3)C2C1=O` (stereo unspecified), the inhibition is, setting by setting: (at 20 µM) 72.1% (inactive); under setting [1], 33.6%.
As to `CCOC(=O)c1c(NC(=O)N/N=C/c2ccc(O)c(OC)c2)sc(C(C)=O)c1C`, the inhibition (at 20 µM) was -2.2% (inactive).
Regarding `COc1ccccc1NC(=O)c1ccc(-c2nn(C)c(=O)c3ccccc23)cc1`, the inhibition (at 20 µM) was 0.7% (inactive).
Same read-out and setting: for `COc1ccc(/C=N/Nc2nc3ccccc3s2)cc1O` the value was -3.2% (inactive).
Same read-out and setting: under `CC(C)CC1=NN2C(=N)/C(=C\c3coc4ccccc4c3=O)C(=O)N=C2S1` stands 148% (inactive); under `COc1cc(/C=C2/C(=N)N3N=C(CC(=O)N4CCOCC4)SC3=NC2=O)ccc1OC(C)c1ccccc1` (stereo unspecified), 36% (inactive); under `O=C(Cc1ccc(Cl)cc1)NCC(=O)N1CCN(c2ccccc2)CC1`, 0.4% (inactive).
For `Cc1cnc(CN(C)C(=O)c2ccc3oc(Cc4ccc(Cl)cc4)nc3c2)[nH]1`, the inhibition (at 20 µM) was 0.2% (inactive).
For `COc1ccc2nc(N3CCCCC3)c(/C=C3\SC(=S)NC3=O)cc2c1`, the inhibition (at 20 µM) is 53.6% (active).
The same measure, in the same setting: for `CC(=O)NCCn1c(SCC(=O)NCCC(C)C)nc2ccccc2c1=O` the value was -1.8% (inactive); for `COc1ccc(N=C2S/C(=C\c3ccc(N4CCOCC4)o3)C(=O)N2CCc2c[nH]c3ccccc23)cc1`, 14.3% (inactive); for `COc1cccc(NC(=O)CCc2nnc3ccc(NCc4ccco4)nn23)c1`, 1.7% (inactive).
On the same count and under the same terms, under `C[C@H]1c2cccc(O)c2C(O)=C2C(=O)[C@]3(O)C(O)=C(C(N)=O)C(=O)[C@@H](N(C)C)[C@@H]3[C@@H](O)[C@@H]21` stands 16% (inactive); under `N#C/C(=C\c1ccccc1OCc1ccc(C(=O)O)cc1)c1ccccc1`, 19.1% (inactive); under `Clc1ccc(-c2cnn3c(-c4ccncc4)ccnc23)cc1`, -1.1% (inactive).
Same read-out and setting: under `O=C(Nc1ccnn1C1CCN(Cc2ccc(Cl)cc2)CC1)C1CCCC1` stands 1.4% (inactive); under `Cc1csc(N/N=C/c2ccc(O)c([N+](=O)[O-])c2)n1`, 0% (inactive); under `c1ccc(CCn2nnnc2CN2CCc3ccccc32)cc1`, 1.1% (inactive).
Consider `CC(C)c1ccc2c(c1)c(SC(C)(C)C)c(CC(C)(C)C(=O)O)n2Cc1ccc(Cl)cc1`, for which the inhibition (at 20 µM) is 53.9% (active).
The same measure, in the same setting: under `CC(C)COc1ccc(S(=O)(=O)n2cc(F)c(=O)[nH]c2=O)cc1` stands 2.9% (inactive).
Consider `COc1cc(N2CCCC2)c(OC)cc1/C=C(/C#N)c1cccc(Br)c1`, for which the inhibition was 51.2% (active) (at 20 µM) and 65.1% under setting [1].
For `CC1c2ccsc2CCN1S(=O)(=O)c1cccs1` (stereo unspecified), for the setting “at 20 µM”, the inhibition is -1% (inactive).

Broadly, the inhibition is the change of the read-out against control, counted positive when it falls.
